73 compounds from the supplement of paper PMC9446081 can be followed below.

About 220 (0.56%) of roughly 39,000 compounds showed activity. This excerpt belongs to a sample that is enriched for actives. Values without a mark were called inactive.
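Also: Wild-type cells incubated without shaking, value is the mean of two biological replicates.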

For this experiment, the system named is Escherichia coli K-12 BW25113. The experiment can be described thus: relative growth (OD600 normalised to plate interquartile mean) (fraction); higher = less growth inhibition, active = 0.2 or less. To be noted: 50 µM; LB; incubation time: overnight (16-24 h).
Regarding `COc1nc(C)nc(Cl)c1NC1=NCCN1`, the relative growth was 1.03.

As to `C[C@@H]1CN([C@@H](C)CO)C(=O)Cc2cc(NC(=O)C3CCCCC3)ccc2O[C@H]1CN(C)C(=O)Nc1cccc2ccccc12`, the relative growth is 1.01.

Take `CC1CCc2cc(F)cc3c(=O)c(C(=O)O)cn1c23` (stereo not drawn): the relative growth was 0.0455 (active).

Regarding `Cc1ccc(S[C@]2(C(=O)NCCN3CCOCC3)CC(=O)N(C(C)C)[C@@H]2c2ccc(CO)cc2)cc1`, the relative growth is 1.

In the case of `C[C@H]1CN([C@@H](C)CO)C(=O)c2cc(NC(=O)Cn3cnnn3)ccc2O[C@@H]1CN(C)Cc1ccncc1`, the relative growth is 1.02.

In the case of `CNC(=O)CN1CCOC[C@@]2(C1)CN(C(=O)c1ccn[nH]1)CCO2`, the relative growth is 0.952.

On to `c1ccc(-c2ccnc(-c3cc(-c4ccccc4)ccn3)c2)cc1`, for which the relative growth was 0.99.

As to `C[C@@H]1CN([C@@H](C)CO)C(=O)CCCn2nncc2CO[C@@H]1CN(C)C(=O)c1ccc(N2CCN(C)CC2)cc1`, the relative growth was 0.987.

In the case of `C[C@@H]1CN([C@@H](C)CO)C(=O)Cc2cc(NS(=O)(=O)c3ccc(F)cc3)ccc2O[C@@H]1CN(C)S(C)(=O)=O`, the relative growth is 1.

For `CNC[C@H]1Oc2ccc(NC(=O)CCN3CCOCC3)cc2CC(=O)N([C@@H](C)CO)C[C@@H]1C`, the relative growth was 0.977.

With `CC(C)NC(=O)Nc1ccc2c(c1)C(=O)N([C@H](C)CO)C[C@H](C)[C@H](CN(C)CC1CCCCC1)OCCCC[C@@H](C)O2`, the relative growth is 0.955.

As for `COC1(NC(=O)C(C(=O)[O-])c2ccc(O)cc2)C(=O)N2C(C(=O)[O-])=C(CSc3nnnn3C)COC21.[Na+].[Na+]` (stereo not drawn), the relative growth was 0.0483 (active).

On to `CC(C)[C@@H](CC[C@@H](C)[C@H]1CC[C@H]2[C@@H]3[C@H](O)C[C@H]4C[C@@H](NCCCNCCCCNCCCN)CC[C@]4(C)[C@H]3CC[C@]12C)OS(=O)(=O)O`, for which the relative growth is 0.152 (active).

Take `COc1cccc(S(=O)(=O)Nc2ccc3c(c2)OC[C@H](C)N(C(=O)Cc2cccnc2)C[C@H](C)[C@H](OC)CN(C)C3=O)c1`: the relative growth is 0.963.

`C[C@H](CO)N1C[C@H](C)[C@H](CN(C)C(=O)c2cccc(F)c2)Oc2cc(-c3cccnc3)ccc2S1(=O)=O`: the relative growth was 1.03.

For `C[C@H](CO)N1C[C@H](C)[C@@H](CN(C)Cc2ccc3c(c2)OCO3)Oc2c(NC(=O)Nc3cccc4ccccc34)cccc2C1=O`, the relative growth was 1.01.

Consider `COc1ccc2c(c1OCc1ccccc1)C[C@@H](C(=O)O)N(C(=O)C(c1ccccc1)c1ccccc1)C2`, for which the relative growth is 1.02.

For `O=C(C[C@H]1CC[C@H]2[C@@H](COC[C@@H](O)CN2S(=O)(=O)c2ccccc2)O1)N1CCOCC1`, the relative growth was 0.964.

Consider `CC1CCc2c(N3CCC(O)CC3)c(F)cc3c(=O)c(C(=O)O)cn1c23` (stereo not drawn), for which the relative growth was 0.0484 (active).

For `CC1=C(C(=O)NCCCN2CCN(c3ccc(F)cc3)CC2)C2(CCN(Cc3ccccc3)CC2)OC1=O`, the relative growth was 0.567.

In the case of `CCCCCOc1ccc(-c2cc(-c3ccc(C(=O)N[C@H]4C[C@@H](O)[C@@H](O)NC(=O)[C@H]5[C@@H](O)[C@@H](C)CN5C(=O)[C@H]([C@@H](O)CC(N)=O)NC(=O)[C@H]([C@@H](O)[C@@H](O)c5ccc(O)c(OS(=O)(=O)O)c5)NC(=O)[C@H]5C[C@@H](O)CN5C(=O)[C@H]([C@@H](C)O)NC4=O)cc3)no2)cc1`, the relative growth is 0.952.

Regarding `COc1ccc(Cc2cnc(N)nc2N)cc1OC`, the relative growth is 0.0502 (active).

Regarding `C[C@@H]1CN([C@@H](C)CO)C(=O)Cc2cc(NC(=O)Cc3cn(C)c4ccccc34)ccc2O[C@H]1CN(C)Cc1ccc(C(=O)Nc2ccccc2N)cc1`, the relative growth was 0.988.

`CC[C@H]1OC(=O)C[C@@H](O)[C@H](C)[C@@H](O[C@@H]2O[C@H](C)[C@@H](O[C@H]3C[C@@](C)(O)[C@@H](O)[C@H](C)O3)[C@H](N(C)C)[C@H]2O)[C@@H](CC=O)C[C@@H](C)C(=O)/C=C/C(C)=C/[C@@H]1CO[C@@H]1O[C@H](C)[C@@H](O)[C@@H](OC)[C@H]1OC`: the relative growth was 0.971.

Turning to `CO[C@@H]1CN(C)C(=O)c2cc(NC(=O)c3ccc(F)cc3)ccc2OC[C@@H](C)N(C(=O)CN(C)C)C[C@H]1C`, the relative growth is 0.988.

In the case of `NCC[C@H](O)C(=O)N[C@@H]1C[C@H](N)[C@@H](O[C@H]2O[C@H](CN)[C@@H](O)[C@H](O)[C@H]2O)[C@H](O)[C@H]1O[C@H]1O[C@H](CO)[C@@H](O)[C@H](N)[C@H]1O`, the relative growth is 0.0379 (active).

In the case of `C=CC1=C(C(=O)O)N2C(=O)C(NC(=O)C(=NO)c3csc(N)n3)C2SC1` (stereo not drawn), the relative growth was 0.05 (active).

Take `Cc1nn(C)cc1NC(=O)C[C@@H]1CC[C@@H]2[C@H](COc3ccc(NC(=O)C4CCOCC4)cc3C(=O)N2C)O1`: the relative growth was 0.986.

For the compound `Cc1nnc(NCc2ccccc2)n(N)c1=O`, the relative growth was 0.975.

For `COc1cc(Cc2cnc(N)nc2N)cc(OC)c1OC`, the relative growth is 0.044 (active).

`C[C@H]1CN([C@@H](C)CO)C(=O)Cc2cc(NS(=O)(=O)c3ccc(Cl)cc3)ccc2O[C@H]1CN(C)Cc1ccc(-c2ccccc2)cc1`: the relative growth was 0.992.

As for `Cc1noc(C)c1NC(=O)Nc1ccc2c(c1)C(=O)N([C@@H](C)CO)C[C@@H](C)[C@H](CN(C)S(=O)(=O)c1ccc(F)cc1)OCCCC[C@H](C)O2`, the relative growth was 1.03.

As for `CC[C@@H](O)C[C@H]1CC[C@H]([C@@H](C)C(=O)O[C@@H](C)C[C@H]2CC[C@H]([C@@H](C)C(=O)O[C@@H](C)C[C@H]3CC[C@H]([C@@H](C)C(=O)O[C@@H](C)C[C@H]4CC[C@H]([C@@H](C)C(=O)O)O4)O3)O2)O1`, the relative growth was 1.06.

`CO[C@H]1CN(C)C(=O)c2cc(NC(C)=O)ccc2OC[C@@H](C)N(S(=O)(=O)c2cn(C)cn2)C[C@@H]1C`: the relative growth was 1.01.

In the case of `C[C@@H]1CN([C@H](C)CO)C(=O)c2cccc(NS(=O)(=O)c3cn(C)cn3)c2O[C@@H]1CN(C)CC1CCCCC1`, the relative growth was 0.98.

With `C[C@H](CO)N1C[C@H](C)[C@H](CN(C)C(=O)Nc2ccc(N3CCN(C)CC3)cc2)OCc2cnnn2CCCC1=O`, the relative growth was 0.983.

Regarding `CCn1cc(C(=O)O)c(=O)c2ccc(C)nc21`, the relative growth was 1.02.

In the case of `CCC1OC(=O)C(C)C(OC2CC(C)(OC)C(O)C(C)O2)C(C)C(OC2OC(C)CC(N(C)C)C2O)C(C)(O)CC(C)C(=O)C(C)C(O)C1(C)O` (stereo not drawn), the relative growth is 0.408.

Take `C[C@@H]1CCCCO[C@@H](CN(C)S(C)(=O)=O)[C@H](C)CN([C@H](C)CO)C(=O)c2cc(NS(=O)(=O)c3ccccc3)ccc2O1`: the relative growth is 0.997.

As to `CCc1nc2ccc(C(=O)Nc3cccc(OC)c3)cn2c1N(CC)Cc1cccc(Br)c1`, the relative growth was 1.01.

With `COC(=O)NN=Cc1c[n+]([O-])c2ccccc2[n+]1[O-]`, the relative growth was 0.574.

With `CC[C@H]1OC(=O)[C@H](C)[C@@H](O[C@H]2C[C@@](C)(OC)[C@@H](O)[C@H](C)O2)[C@H](C)[C@@H](O[C@@H]2O[C@H](C)C[C@H](N(C)C)[C@H]2O)[C@](C)(O)C[C@@H](C)C(=O)[C@H](C)[C@@H](O)[C@]1(C)O`, the relative growth is 0.0484 (active).

As to `O=C(NO)c1cn(CC(=O)N2CCC3(CC2)C(=O)NCN3c2ccccc2)nn1`, the relative growth is 0.94.

Consider `C[C@H]1CN([C@@H](C)CO)C(=O)c2cccc(NC(=O)Nc3ccccc3)c2O[C@@H]1CN(C)S(C)(=O)=O`, for which the relative growth was 0.991.

Consider `Cc1ccc(S(=O)(=O)N(C)C[C@@H]2OCCCC[C@H](C)Oc3ccc(NC(=O)Nc4ccc(F)cc4)cc3C(=O)N([C@H](C)CO)C[C@H]2C)cc1`, for which the relative growth was 0.983.

Regarding `COc1cc(CN)cc(OC)c1OC`, the relative growth is 1.

Regarding `C[C@@H]1CN([C@@H](C)CO)C(=O)c2cc(-c3cccc(C(=O)N(C)C)c3)cnc2O[C@H]1CN(C)S(=O)(=O)c1ccccc1`, the relative growth was 1.01.

For `CCOC(=O)/C(=N/O)c1csc(N)n1`, the relative growth is 0.997.

Consider `Cn1nnnc1SCC1=C(C(=O)[O-])N2C(=O)C(NC(=O)C(OC=O)c3ccccc3)C2SC1.[Na+]` (stereo not drawn), for which the relative growth was 0.365.

Turning to `N=c1sccn1CC(=O)O`, the relative growth was 1.04.

On to `CCCCCCCCCC(=O)N[C@@H](Cc1c[nH]c2ccccc12)C(=O)N[C@H](CC(N)=O)C(=O)N[C@@H](CC(=O)O)C(=O)N[C@@H]1C(=O)NCC(=O)N[C@@H](CCCN)C(=O)N[C@@H](CC(=O)O)C(=O)N[C@H](C)C(=O)N[C@@H](CC(=O)O)C(=O)NCC(=O)N[C@H](CO)C(=O)N[C@@H]([C@H](C)CC(=O)O)C(=O)N[C@@H](CC(=O)c2ccccc2N)C(=O)O[C@@H]1C`, for which the relative growth was 0.952.

Turning to `CC(C)CC#Cc1cnc2c(c1)C(=O)N([C@@H](C)CO)C[C@@H](C)[C@@H](CN(C)C(=O)CCN1CCCCC1)O2`, the relative growth is 0.965.

On to `CO[C@H]1C[C@H](O[C@H]2[C@H](C)[C@@H](O[C@H]3O[C@H](C)C[C@H](N(C)C)[C@H]3O)[C@@H](C)C[C@]3(CO3)C(=O)[C@H](C)[C@@H](O)[C@@H](C)[C@@H](C)OC(=O)[C@@H]2C)O[C@@H](C)[C@@H]1O`, for which the relative growth was 0.954.

With `OC[C@@H](O)[C@H]1O[C@H](c2ccccc2)OC[C@@H]1O`, the relative growth is 1.05.

Take `CN1CCN(c2c(F)cc3c(=O)c(C(=O)O)cn4c3c2OCN4C)CC1`: the relative growth is 0.0475 (active).

Regarding `COC(=O)CCC(C)C1CCC2C3C(O)CC4CC(O)CCC4(C)C3CC(O)C12C` (stereo not drawn), the relative growth is 1.03.

With `CC1=C(C(=O)O)N2C(=O)C(NC(=O)C(N)c3ccccc3)C2SC1` (stereo not drawn), the relative growth is 1.03.

For the compound `CNC1C(O)C(NC)C2OC3(O)C(=O)CC(C)OC3OC2C1O.Cl.Cl` (stereo not drawn), the relative growth is 0.048 (active).

`COc1ccc(S(=O)(=O)Nc2ccc3c(c2)C(=O)N([C@@H](C)CO)C[C@@H](C)[C@H](CN(C)Cc2ccc(C(=O)O)cc2)OCCCC[C@@H](C)O3)cc1`: the relative growth was 0.984.

Consider `O=C(NCC(F)(F)F)[C@@H]1[C@@H](CO)[C@@H]2Cn3c(cccc3=O)[C@@H]2N1C(=O)C1CCC1`, for which the relative growth is 1.

`COc1ccc(C2=C(N)C(=O)NC2=O)cc1OC`: the relative growth is 0.93.

With `CCC(CC)c1ccc(O)cc1`, the relative growth was 0.994.

Regarding `Cc1noc(C)c1NC(=O)Nc1ccc2c(c1)C(=O)N([C@@H](C)CO)C[C@H](C)[C@@H](CN(C)S(=O)(=O)c1ccccc1)O2`, the relative growth is 0.987.

Regarding `C[C@@H]1CN([C@@H](C)CO)C(=O)c2cc(NS(=O)(=O)c3ccc(F)cc3)ccc2O[C@@H](C)CCCCO[C@@H]1CN(C)C(=O)Nc1ccc2c(c1)OCO2`, the relative growth was 1.01.

With `CC1CN(c2c(F)c(F)c3c(=O)c(C(=O)O)cn(C4CC4)c3c2F)CC(C)N1` (stereo not drawn), the relative growth was 0.0486 (active).

With `C[C@@H]1CN([C@@H](C)CO)C(=O)c2cc(C#Cc3ccc(F)cc3)cnc2O[C@@H]1CN(C)Cc1ccccn1`, the relative growth was 0.995.

Regarding `COc1c(N2CC3CCCNC3C2)c(F)cc2c(=O)c(C(=O)O)cn(C3CC3)c12.Cl` (stereo not drawn), the relative growth was 0.0459 (active).

Consider `O=C1OC(=O)[C@H]2[C@@H]1[C@H]1CC[C@H]2O1`, for which the relative growth is 0.16 (active).

In the case of `CC(C)(C)[S@](=O)N1Cc2cc(C(=O)N3CCCCC3)nc(-c3cccc(-c4ccc(C#N)cc4)c3)c2[C@@H]1CCO`, the relative growth is 1.

For `NCCCC[C@@H](N)C(=O)N[C@@H](Cc1c[nH]c2ccccc12)C(=O)N[C@@H](CCCCN)C(=O)O`, the relative growth was 0.994.

Turning to `CN(C)[C@@H]1C(=O)[C@@H](C(N)=O)C(=O)[C@@]2(O)C(=O)[C@H]3C(=O)c4c(O)ccc(Cl)c4[C@@H](O)[C@H]3C[C@@H]12`, the relative growth is 0.0324 (active).

With `COc1ccc(S(=O)(=O)Nc2ccc3c(c2)C(=O)N([C@@H](C)CO)C[C@H](C)[C@H](CN(C)S(=O)(=O)c2ccc(C)cc2)O3)cc1`, the relative growth was 1.01.

Take `CC[C@H](C)[C@H](N)C1=N[C@H](C(=O)N[C@@H](CC(C)C)C(=O)N[C@H](CCC(=O)O)C(=O)N[C@H](C(=O)N[C@H]2CCCCNC(=O)[C@H](CC(N)=O)NC(=O)[C@@H](CC(=O)O)NC(=O)[C@H](Cc3cnc[nH]3)NC(=O)[C@@H](Cc3ccccc3)NC(=O)[C@H]([C@@H](C)CC)NC(=O)[C@@H](CCCN)NC2=O)[C@@H](C)CC)CS1`: the relative growth is 0.909.
